From ChEMBL document CHEMBL1157539, “Thousands of chemical starting points for antimalarial lead identification” (Nature, 2010)

Assays:
Format in all cases: functional
[1] = tested on: Plasmodium falciparum; experiment: GSK_TCMDC: Inhibition of Plasmodium falciparum 3D7 in whole red blood cells, using parasite LDH activity as an index of growth. Test compounds present at 2uM
[2] = tested on: Plasmodium falciparum; experiment: GSK_TCMDC: Inhibition of Plasmodium falciparum Dd2 in whole red blood cells, using parasite LDH activity as an index of growth. Test compounds present at 2uM
[3] = tested on: HepG2; experiment: GSK_TCMDC: Percent inhibition of human HepG2 cell line. Test compounds present at 10uM.

Structure (SMILES) | Inhibition [1] [%] | Inhibition [2] [%] | Inhibition [3] [%]
COc1ccc2ccccc2c1CCCCN1CCN(CC(c2ccc(F)cc2)N2CCC(N3CCCC3)CC2)CC1.O=C(O)C(F)(F)F (configuration not stated) | 99 | 73 | 74
CCOC(=O)CN1Cc2cc(NCc3ccc4ccc5nc(C)[nH]c(=O)c5c4c3)ccc2C1=O | 84 | 91 | 40
CCOc1cc(NC(=O)Nc2ccnc3ccccc23)cc(OC)c1.Cl | 98 | 73 | 0
COc1ccc(C(=O)N2CCC(CN3CCOC(c4ccccc4)(c4ccccc4)C3)CC2)cc1 | 95 | 96 | 19
CCN(CC)S(=O)(=O)c1ccc(Cl)c(C(=O)Nc2ccc3nc(C)sc3c2)c1 | 96 | 94 | 9
Cn1nc(-c2cccc(CNC3CCc4ccccc43)c2)c2cnc(NC3CCCC3)nc21 (configuration not stated) | 100 | 23 | 14
Cc1cc(N[C@@H](Cc2ccccc2)C(=O)Nc2ccccc2)nc(NCCc2ccccc2)n1.O=C(O)C(F)(F)F | 100 | 87 | 8
CC(O)C1CCCCN1C(=O)c1cccc(-c2cccc(-c3nc4ccccc4[nH]3)c2)c1 (configuration not stated) | 99 | 76 | 20
O=[N+]([O-])c1ccccc1C=NN=c1cc[nH]c2ccccc12 | 100 | 98 | 3
COc1ccc(Cl)cc1NC(=O)Nc1ccc2c(c1)CCN(C1CCC1)CC2.Cl | 98 | 19 | 38
CCOc1ncccc1CN1CCC(N2CCc3cc(NC(=O)c4cc(C)on4)ccc32)C1 (configuration not stated) | 89 | 96 | 0
CC(=O)Nc1cc(C(=O)Nc2cccc(-c3cccc(-c4nc5cc(C(F)(F)F)ccc5[nH]4)c3)c2)ccc1C | 97 | 43 | 56
COc1cc(N)c(Cl)cc1C(=O)NCC1CCN(c2nc(C)cc(C)n2)CC1 | 96 | 95 | 0
N#Cc1ccc(S(=O)(=O)N2C(c3cccc([N+](=O)[O-])c3)C(C(=O)c3ccccc3)N(C3CCCCC3)C2c2cccc([N+](=O)[O-])c2)cc1 (configuration not stated) | 83 | 79 | 16
Cc1ccc(NC(=O)c2c(C)noc2-c2snnc2C)cc1 | 92 | 71 | 1
O=C(Nc1ccc(Cn2ncc(N3CCCNCC3)c(Cl)c2=O)cc1)Nc1ccc(SC(F)(F)F)cc1.O=C(O)C(F)(F)F | 93 | 68 | 9
Cc1cc(N)cc2nc(-c3ccc(N)cc3)[nH]c12 | 96 | 75 | 0
N#Cc1ccc(-c2ccc(C(=O)NC3CCN(CCN4CCC(c5cn(CCO)c6ccccc56)CC4)CC3)cc2)cc1 | 100 | 79 | 30
Cc1cc(=O)c(-c2ccc(OCc3ccc(OC(F)(F)F)cc3)cc2)c(C)[nH]1 | 97 | 92 | 3
CCCNC(=O)c1cncc(-c2cccc(CNC3Cc4ccccc4C3)c2)c1.O=C(O)C(F)(F)F | 100 | 2 | 0

Structure (SMILES) | Inhibition [1] [%] | Inhibition [2] [%] | Inhibition [3] [%]
Cc1noc(=O)c2ccc(NC(=O)C(O)(CSc3ccccc3)CC(C)C)cc12 (configuration not stated) | 99 | 89 | 0
CC(C)c1cc2c(cc1O)C(Cc1ccccc1Cl)N(C)CC2.Cl (configuration not stated) | 97 | 33 | 0
CCn1c(SCc2ccc(F)cc2)nc2sc3c(c2c1=O)CCN(C)C3 | 95 | 81 | 2
CCN1C(=O)C(CC(=O)Nc2cccc(Cl)c2)N(Cc2ccc(OC)c(OC)c2)C1=S (configuration not stated) | 100 | 68 | 13
O=C(C=Cc1ccc(Cl)c(Cl)c1)NCCCCCN1CCC(CCNS(=O)(=O)c2ccc(F)cc2)CC1 | 88 | 0 | 36
COc1cc(OCCCN(C)Cc2ccc(OC)c(OC)c2)ccc1NC(=O)c1cccc2c(O)c3cccc(F)c3nc12 | 94 | 62 | 10
Cc1cccc(-c2nc3[nH]c(=O)cc(NC(=O)C(C)C)n3n2)c1 | 96 | 93 | 0
CCNc1cc(C(=O)N[C@@H](Cc2ccccc2)[C@H](O)CNC23CCC(CC2)CC3)cc(N2CCCCS2(=O)=O)c1.Cl | 99 | 98 | 10
CCCCN1CC[C@@H](CCC(O)c2ccnc3ccc(OCCC(C)C)cc23)[C@@H](CC)C1.O=C(O)C(=O)O (some centres not stated) | 94 | 90 | 22
CN1CCCN(Cc2ccc(-c3ccc(NC(=O)c4cccc(C#N)c4)cc3)cc2)CC1.O=C(O)C(F)(F)F | 97 | 67 | 46
CC(C)CCC[C@@H]([C@@H](CC1CCCCC1)C(=O)N[C@@H](CCCCNC(=O)OCc1ccccc1)C(=O)Nc1nccs1)N(O)C=O | 98 | 90 | 0
Cc1[nH]c(C)c(-c2ccc(-c3ccccc3F)nc2)c(=O)c1Cl | 97 | 97 | 7
CCc1cc(=O)[nH]c(-n2nc(C)cc2NC(=O)CC(c2ccccc2)c2ccccc2)n1 | 92 | 75 | 37
O=C(Cc1ccc[n+]([O-])c1)Nc1cccc(-c2cccc(-c3nc4cc(F)ccc4[nH]3)c2)c1 | 92 | 98 | 28
CCc1ccccc1-c1csc(C(=O)NCC2CCN(Cc3ccc(C(C)(C)C)cc3)C2)c1.O=C(O)C(F)(F)F (configuration not stated) | 90 | 15 | 25
Cc1cccn2c(=O)c3cc(C(=O)NCc4cccnc4)c(=N)n(CCc4ccccc4)c3nc12 | 99 | 38 | 0
COc1ccc(NC(=O)[C@H](Cc2ccccc2)Nc2cc(C)nc(NCCc3cccnc3)n2)cc1.O=C(O)C(F)(F)F | 98 | 5 | 11
Cc1cccc2nc(-c3ccc(-c4ccc(CN5CCN(C6CCN(C)CC6)CC5)cc4)cc3)[nH]c12.O=C(O)C(F)(F)F | 100 | 100 | 99
COc1ccc(OCCCN2CCCCC2)cc1S(=O)(=O)c1ccc(OCc2ccc(C(F)(F)F)cc2)cc1.Cl | 94 | 8 | 52
COc1ccc(N2CCc3c(-c4cccc5cnccc45)cc(C)nc32)c(C)c1 | 96 | 0 | 20

Structure (SMILES) | Inhibition [1] [%] | Inhibition [2] [%] | Inhibition [3] [%]
CCCC(CNCc1cccc(OC(F)(F)C(F)F)c1)CNc1cc(=O)c2ccccc2[nH]1 (configuration not stated) | 100 | 94 | 0
COc1ccc(NC(=O)[C@H](CC(C)C)Nc2cc(C)nc(Nc3ccccc3)n2)cc1.O=C(O)C(F)(F)F | 100 | 92 | 25
Oc1cc(Nc2ccnc3cc(-c4cccc(CN5CCCCC5)c4)ccc23)c(F)cc1Cl | 100 | 100 | 21
CCCc1cc(N2CCC(N(CC)CC)C2)nc(Nc2ccc(OC)cc2)n1 (configuration not stated) | 90 | 4 | 9
O=C(/C=C/c1ccc(Cl)c(Cl)c1)NCCCCCN1CCC(NC(=O)Nc2cc(F)ccc2F)CC1 | 98 | 22 | 78
O=C(Nc1cccc(CCNCc2ccccc2)c1)Nc1cccc2ccccc12.O=C(O)C(F)(F)F | 100 | 8 | 13
CCOc1cc(C(=O)N[C@@H](Cc2ccccc2)[C@H](O)CNCc2cccc(OC)c2)cc(N2CCCCS2(=O)=O)c1.Cl | 97 | 94 | 3
Clc1ccc2c(NCc3ccc4c(c3)OCO4)ccnc2c1 | 100 | 97 | 6
COc1cc(F)c2ncc(Cl)c([C@@H](O)CN3CCC(NCc4ccc5c(n4)NC(=O)CO5)CC3)c2c1.Cl | 100 | 100 | 12
CC12CCC(CN(CC(O)Cn3c4ccccc4c4cc(I)ccc43)C1)C2(C)C.Cl (configuration not stated) | 94 | 82 | 0
Cc1ccc2[nH]c(Nc3ccc(Nc4nc5cc(C)ccc5[nH]4)c(C)c3)nc2c1 | 99 | 94 | 12
O=C(Nc1ccc2c(c1)CCN(C1CCC1)CC2)c1cn(-c2ccccc2)nc1-c1ccccc1.O=C(O)C(F)(F)F | 100 | 10 | 38
NCCNc1ccnc2cc(Cl)ccc12 | 100 | 54 | 9
COc1cc(C=Cc2ccc3ccccc3n2)cc(Br)c1OCC(=O)N(C)C | 99 | 87 | 28
COc1cc(C(=O)Nc2cccc(-c3cn4ccc(C)cc4n3)c2)cc(OC)c1OC | 97 | 83 | 0
CS(=O)(=O)c1ccc(-c2nc(NCC3CCCCC3)cc(C(F)(F)F)n2)cc1 | 83 | 76 | 0
COc1ccc(NC(=O)C2CCN(CCCCCNC(=O)/C=C/c3ccc(Cl)c(Cl)c3)CC2)cc1 | 98 | 0 | 26
CCCCn1c(Sc2ccc(C#N)c([N+](=O)[O-])c2)nnc1-c1ccc(OC)cc1 | 93 | 61 | 12
COc1cccc(C(=O)NCc2cccs2)c1Oc1ccccc1 | 98 | 4 | 0
